According to PubChem BioAssay AID1240 (Sanford-Burnham Center for Chemical Genomics, 2008):
About 800 (1.6%) of roughly 50,000 compounds showed an effect of 50% or more. Shown is part of a subset that was picked to be rich in strong results.

What follows are compounds tested against Bcl-2-like protein 10 (Homo sapiens) (UniProt Q9HD36) (assay: TR3 peptide-Bcl-B binding displacers, biochemical primary FP assay, phenotype converters (AID 1240;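 note: 0% = Bcl-B with tracer peptide and DMSO and 100% = tracer peptide lacking Bcl-B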)). Conditions: GST-Bcl-B / FITC-TR3 peptide fluorescence polarization; stronger effect = higher value; compound at 3.75 mg/L.
Chain of Bcl-2-like protein 10 (Homo sapiens) (Q9HD36 whole entry, looked up): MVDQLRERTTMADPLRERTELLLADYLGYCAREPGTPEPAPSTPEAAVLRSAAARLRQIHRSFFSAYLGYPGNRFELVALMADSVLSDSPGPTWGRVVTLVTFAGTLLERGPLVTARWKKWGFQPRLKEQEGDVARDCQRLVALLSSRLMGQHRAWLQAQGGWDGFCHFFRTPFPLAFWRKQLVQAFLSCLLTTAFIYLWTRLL

SMILES	displacement [%]
CCOc1ccc(N2C(=O)S/C(=C\c3ccc(OC)cc3)C2=O)cc1	13.2
O=C1/C(=C\c2ccc(N3N=C(c4ccccc4)CC3c3ccccc3)cc2)SC(=S)N1C1CCS(=O)(=O)C1 (stereo not given)	-14.9
Cc1cccc(N2C(=O)S/C(=C\c3ccccc3)C2=O)c1	12.3
Cc1cc(-n2cc(C=O)c(-c3ccccc3)n2)nc2ccccc12	75.4
COC(=O)c1cc(-c2cccs2)nc2ccc(Br)cc12	104
COc1ccc(C(=O)N=Nc2c(O)[nH]c3c(C)cc(Br)cc23)cc1	3
Nc1nc(SCc2ccc(Cl)cc2)nc2sc3c(c12)CCN(Cc1ccccc1)C3	16.8
COc1cc(CN=Cc2c(O)n(-c3cc(OC)ccc3OC)c(=O)[nH]c2=O)cc(OC)c1	1.6
CCOc1cccc(N2C(=O)NC(=O)/C(=C\c3ccc(Sc4ccccc4)o3)C2=O)c1	4
O=C1N/C(=N\N=C\c2ccccc2O)SC1Cc1ccc(Cl)cc1 (stereo not given)	8.7
COc1cccc2cc(-c3nc(-c4ccc(C)c(C)c4)cs3)c(=O)oc12	80.5
O=C(Nc1cccc(C(F)(F)F)c1)c1cccc(N2C(=O)c3ccccc3C2=O)c1	-5.6
CC1=C(C#N)C(=O)NC(=O)/C1=C\c1ccc(-c2cccc(Cl)c2)o1	24.7
CCCCN1C(=O)/C(=C/C=C/c2ccccc2)SC1=S	-0.6
O=c1[nH]c(=O)n(-c2ccc(Br)cc2)c(O)c1C=C1C=CC=N1	123
Cc1ccc2nc(-c3ccc(C)c(NC(=O)c4ccc5ccccc5c4)c3)oc2c1	-11.3
O=C(Cc1ccc(Cl)cc1)Nc1ccc2c(c1)OCCO2	0.4
CCN1CCN(Cc2c(O)ccc3ccccc23)CC1	13.6
COc1ccc(/C=N/NC(=O)c2ccoc2C)c(OC)c1OC	-4.5
CC(=O)Nc1ccc(Nc2nc3ccccc3nc2NS(=O)(=O)c2ccc(Cl)cc2)cc1	-12.5
C=CCN1C(=O)/C(=C\c2ccc(-c3cc(Cl)cc(Cl)c3)o2)SC1=S	1.7
COc1ccc(C2C(C(C)=O)=C(O)C(=O)N2c2nc3ccccc3s2)cc1OC (stereo not given)	-10.4
COCCNCCOc1c(C)cc(Cl)cc1C	7.2

SMILES	displacement [%]
COc1ccc(C(=O)/C=C/Nc2ccccc2F)cc1	5.6
COC(=O)c1c(C)oc2ccc(OCc3cccc(Br)c3)cc12	9.3
O=C(Nc1c(C(=O)N2CCC(Cc3ccccc3)CC2)cnn1-c1ccccc1)c1ccccc1F	88.9
C=CCSc1nc2ccccc2n1C(=O)C1C(C=C(Cl)Cl)C1(C)C (stereo not given)	7.1
Cc1cccc(OCC(=O)O/N=C(\N)c2cccc(C)c2)c1	-9.8
COc1ccc(OC)c(/C=C(\C#N)c2ccc([N+](=O)[O-])cc2)c1	4
O=C/C(=C\Nc1ccc(S(=O)(=O)CCO)cc1)c1nc2ccccc2o1	9.7
O=C(O)CCCN1C(=O)/C(=C\c2cccc(O)c2)SC1=S	0.6
COc1ccc(/C=C2\C(=O)NC(=O)N(c3cccc(Br)c3)C2=O)c(OC)c1	122
CCCCOC(=O)c1cccc(NC(=O)c2ccc(OC)cc2)c1	-3.1
CC(C)(C)c1cc(C(=O)N/N=C/C=C/c2ccccc2)n[nH]1	-9.5
O=[N+]([O-])c1ccc(N2CCOCC2)cc1NC1CC1	4
COc1cc(/C=C2/SC(=S)N(C)C2=O)cc(Br)c1OCCOc1ccccc1C	-2
COc1cc2nnc(/C=C/C(C)=O)c(-c3ccc(C)o3)c2cc1OC	48
C=CCc1ccccc1OCCOc1ccc(/C=c2\sc3nc4ccccc4n3c2=O)cc1OCC	100
O=C(Nc1ccc(Cl)c(Cl)c1)c1cc2ccccc2o1	2.9
C=C(C)COc1ccccc1/C=C1\N=C(c2cccs2)OC1=O	0.7
CCOc1ccc(N2C(=O)NC(=O)/C(=C\c3ccc(-c4ccccc4C(=O)O)o3)C2=O)cc1	14.1
O=C1CCCc2oc3ccc(NS(=O)(=O)c4ccccc4)cc3c21	2.5
Nc1cccc2c1C(=O)c1c(N)cccc1C2=O	-4.2
O=C(COC(=O)C1CC(=O)N(c2ccc(Cl)cc2)C1)c1ccccc1 (stereo not given)	9.1
Cc1ccc(N2C(=O)c3ccc(C(=O)O)cc3C2=O)nc1	-10.6
COc1ccc(/C=C2/C=C(c3ccccc3)OC2=O)c(OC)c1	-30

SMILES	displacement [%]
C=CCN(CC=C)C(=O)COc1ccc(Cl)cc1	-5.1
CCOc1ccc(/C=C2\C(=O)NC(C)=C2C(=O)OC)cc1	10.8
Cn1c(/C=C/c2ccc3c(c2)OCO3)nc2ccccc2c1=O	1.3
CCc1ccc(C(=O)CC2(O)C(=O)Nc3ccc(Br)cc32)cc1 (stereo not given)	2.3
O=C(Nc1c(C(=O)N2CCC(Cc3ccccc3)CC2)cnn1-c1ccccc1)c1cccc(F)c1	3.5
CN(C)CCCNC(=O)c1ccc(N(C)S(=O)(=O)c2ccccc2)cc1	-13.4
Cc1ccc(C(=O)Nc2cccc(NC(=O)c3ccco3)c2)cc1C	60.4
O=C1/C(=C/c2ccccc2)SC(=S)N1c1ccccc1Cl	-7.4
CCCCc1ccc(/C=C2/C(=O)ON=C2c2ccccc2)s1	40.8
O=C1C(C=NCc2ccc3c(c2)OCO3)=C(O)c2ccccc21	134
O=C1NC(=O)/C(=C\c2ccc(O)cc2)S1	1.8
N#Cc1c(-c2ccc(Br)cc2)cc(-c2ccc3c(c2)OCO3)c(C#N)c1N	4.5
O=C(/C=C/c1ccc(-c2ccc(Cl)cc2Cl)o1)Nc1ccc(N2CCOCC2)cc1	83
O=C(Nc1cccc2ccccc12)c1cc(-c2ccco2)nc2ccccc12	34.2
COC(=O)c1sccc1NC(=O)c1cc(-c2ccc(OC)cc2OC)nc2ccccc12	16.4
O=C(c1ccc(Cl)cc1)N1CCC(Cc2ccccc2)CC1	16.4
COc1ccc(C2CC(O)C(C)C(c3ccc(OC)cc3)N2)cc1 (stereo not given)	7.8
COc1cc2c(C)nc3c(cnn3-c3ccccc3)c2cc1OC	-5.8
COc1ccc2c(Cl)c(C(=O)N/N=C/c3ccccn3)sc2c1	7.8
N#C/C(=C/c1c[nH]c2ccccc12)C(=O)Nc1cccc(Br)c1	90.7
CCOC(=O)C1=C(O)/C(=C/c2ccc(N(C)C)cc2)SC1=Nc1cccc2ccccc12	168
Cc1ccc(S(=O)(=O)Nc2ccc(S(=O)(=O)N3CCCCC3)cc2)cc1[N+](=O)[O-]	-4
COc1cc(/C=C2\NC(=S)NC2=O)ccc1Oc1ccc([N+](=O)[O-])cn1	8.2

SMILES	displacement [%]
CCOC(=O)COc1ccc2cc(-c3nc4ccccc4o3)c(=O)oc2c1	8.8
Cc1cccc(-n2c(C)cc(/C=C3/NC(=S)NC3=O)c2C)c1	-38.6
COc1ccc(N2C(=O)NC(=O)/C(=C/c3cn(CCOc4ccccc4OC)c4ccccc34)C2=O)cc1	87.6
CCCOc1ccc(C2=NNC(=O)CC2)cc1	3.6
Cc1cc(/C=C2\SC(=O)NC2=O)c(C)n1C1CCCCC1	8.2
COc1ccc(C2/C(=C(\O)c3ccc(Cl)cc3)C(=O)C(=O)N2c2cccnc2)c(OC)c1 (stereo not given)	-7.1
CCOc1ccc(C(=O)Nc2ccc(-c3nc4ccc(C)cc4o3)cc2)cc1Cl	104
COc1ccccc1C1CC(c2ccc(F)cc2)=NN1c1ccccc1 (stereo not given)	5.4
O=C(Nc1cc(-c2nc3ccccc3s2)ccc1Cl)c1ccc([N+](=O)[O-])cc1	90.8
CCOC(=O)C1=C(O)/C(=C/c2ccc(N(C)C)cc2)SC1=Nc1ccc(OC)cc1	3.8
CCOC(=O)c1ccc(-c2ccc(/C=C3/C(=O)NN(c4cccc(Cl)c4)C3=O)o2)cc1	-1.9
O=C/C(=C\Nc1ccc(S(=O)(=O)CCO)cc1)c1nc2cc(Cl)ccc2o1	88.3
COc1ccc(N/C=C/C(=O)c2ccco2)cc1	11.7
COc1cccc2cc(-c3nc(-c4ccccc4)cs3)c(=O)oc12	7.8
O=C1NC(=Nc2ccc(Br)cc2)S/C1=C\c1ccc2c(c1)OCO2	68.8
COc1cc(C=C2C(=O)N(C)C(=O)N(C)C2=O)ccc1OC(C)c1ccccc1 (stereo not given)	120
Oc1ccccc1/C=N/Nc1nc2ccccc2s1	0.6
O=C1OC(c2cccs2)=N/C1=C\c1cccc(Cl)c1Cl	29.5
O=C1NC(=Nc2ccc(O)cc2)S/C1=C\c1ccc(F)cc1	7.7
CC(C)C1=NN2C(=N)/C(=C/c3ccc(Sc4ccc(Cl)cc4)o3)C(=O)N=C2S1	-18.4
C(=C\c1ccco1)/C=N/Nc1nnc2c(n1)[nH]c1ccccc12	-1.8
COc1ccc(-c2ccc(/C=C/C(=O)c3cc4ccccc4o3)o2)cc1	-52.6
CCOC(=O)C1=C(C)NC(C)=C(C(=O)OCC)C1c1cccs1	-5.1

SMILES	displacement [%]
COc1ccc(C2NC(=O)NC(C)=C2C(=O)Nc2cccc(Cl)c2)cc1 (stereo not given)	11.4
O=C1CC(N(Cc2ccc3c(c2)OCO3)C(=O)c2ccc(Cl)cc2)C(=O)N1c1ccc(F)cc1 (stereo not given)	-2.2
COc1cc(OC)c(NC(=O)c2ccccc2C)cc1Cl	-12
CCN(CC)c1ccc(N2C(=O)/C(=C/C=C/c3ccccc3)SC2=S)cc1	-4.2
CN(C)c1ccc(NC(=O)c2ccc(Br)cc2)cc1	48.8
N#C/C(=C(/O)C(Cl)(Cl)Cl)c1nc2ccccc2[nH]1	-5.5
CC(=O)NC1=NC(=O)/C(=C/c2cc(Cl)ccc2OCc2c(F)cccc2Cl)S1	112
Cc1c(Cl)cccc1N=Cc1ccc[nH]1	11.3
O=C1/C(=C/c2ccco2)SC(=S)N1c1ccc(F)cc1	7.9
CSc1ccc(/C=C(\NC(=O)c2ccc(C)cc2)C(=O)Nc2cccc(C)c2)cc1	-2.7
COc1ccc(/C=C2\N=C(c3cccc(OC)c3)OC2=O)cc1	-1.7
C=CCOc1ccc(Cl)cc1/C=C1/SC(=S)NC1=O	-2.6
Cc1ccc(-c2nc3cc(NC(=O)COc4ccccc4C)ccc3o2)cc1	-6.6
C=C(NC(C)=O)C(=O)c1ccc([N+](=O)[O-])cc1	18.9
CN1C(N)=NC(=O)C12COC(c1cccnc1)OC2 (stereo not given)	7.8
O=C1/C(=C/c2cn(-c3ccccc3)nc2-c2cccs2)SC(=S)N1C1CCS(=O)(=O)C1 (stereo not given)	100
CCOc1cc(/C=C2/C(=O)NC(=O)N(c3ccccc3)C2=O)ccc1OCc1ccc([N+](=O)[O-])cc1	75.9
CC(Oc1ccc(/C=C2/SC(=S)N(Cc3ccccc3)C2=O)cc1)c1ccccc1 (stereo not given)	123
O=c1/c(=C\c2ccccc2OS(=O)(=O)c2ccc3ccccc3c2)sc2nc3ccccc3n12	4.6
CCn1cc(C(=O)NN)c(=O)c2cc(F)c(N3CCCCC3)cc21	17.4
N#C/C(=C/c1ccc(-c2ccc3c(c2)C(=O)NC3=O)o1)C(N)=O	140
CC(C)(C)NC(=O)c1cccc(C(=O)Nc2cccc(O)c2)c1	-3.2
Cc1ccc(-c2ccc(C(=O)Nc3ccc(N4CCOCC4)cc3)o2)cc1Cl	10.8
